Assay outcomes as filed in PubChem BioAssay.
hgDAF12 agonist: hgDAF-12 agonism, primary luciferase screen | HEK293 GAL4-hgDAF12 UAS-luciferase reporter, agonist luminescence; normalized to butyrate control | activation, % at 6.8 µM | 370,000 compounds, 1.8% hits | AID 687014;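 active means activation above a cutoff set at the mean of all screened compounds plus 3 SD, cut at about 10% in these data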;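 further: 0% = DMSO wells and 100% = sodium butyrate wells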
APP 5'UTR act: activates APP 5'UTR luciferase reporter; activation, % at 2 µM; AID 1276; 190,000 compounds, 1% hits; SH-SY5Y APP 5'UTR luciferase reporter, luminescence; zero percent = DMSO vehicle wells;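 active means activation above a set limit, based on mean plus 3 SD of controls, cut at about 140% in these data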
hcDAF-12 act: activators of H. contortus DAF-12 nuclear receptor; HEK293 hcDAF-12 lit1-tk-luc reporter, luminescence; 0% DMSO, 100% Δ7-dafachronic acid; activation, % at 6.8 µM; 370,000 compounds, 1.4% hits; AID 652067;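 active means activation above the mean of all tested compounds plus 3 SD, cut at about 5.5% in these data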;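 further: 100% = response to 3 µM Δ7-dafachronic acid high control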
NF-kB expr up: compounds increasing NF-kB expression in human neuronal cells; AID 1239; 190,000 compounds, 1.6% hits; NF-kB reporter expression; stronger effect = higher value; fold change at 12.5 µM; in the data active means fold change above about 3.3
ssDAF12 agonist: activators of S. stercoralis DAF-12 nuclear receptor. HEK293 ssDAF-12/GRIP1 lit1-tk-luc reporter, luminescence; % of 3 µM dafachronic acid response. activation, % at 6.8 µM. 370,000 compounds, 1% hits;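 active means activation above the mean over all tested compounds plus 3 SD, cut at about 0.9% in these data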;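 further: 0% = DMSO-only wells and 100% = 3 µM delta7-dafachronic acid wells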
LXRb hcDAF ctr: activates human LXR-beta, counter-screen for hcDAF-12 agonists; 3,400 tested, under 10 active; AID 743027; HEK293 Gal4-LXR tk-luc reporter, luminescence, 24 h; normalized: DMSO 0%, positive control 100%; shares compounds with hcDAF-12 act; activation, % at 6.8 µM;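 active means mean percent activation of the reporter above a cutoff set as the average over tested compounds plus their standard deviation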
Target sequence (P55055 whole entry, looked up, the tested form may be a part): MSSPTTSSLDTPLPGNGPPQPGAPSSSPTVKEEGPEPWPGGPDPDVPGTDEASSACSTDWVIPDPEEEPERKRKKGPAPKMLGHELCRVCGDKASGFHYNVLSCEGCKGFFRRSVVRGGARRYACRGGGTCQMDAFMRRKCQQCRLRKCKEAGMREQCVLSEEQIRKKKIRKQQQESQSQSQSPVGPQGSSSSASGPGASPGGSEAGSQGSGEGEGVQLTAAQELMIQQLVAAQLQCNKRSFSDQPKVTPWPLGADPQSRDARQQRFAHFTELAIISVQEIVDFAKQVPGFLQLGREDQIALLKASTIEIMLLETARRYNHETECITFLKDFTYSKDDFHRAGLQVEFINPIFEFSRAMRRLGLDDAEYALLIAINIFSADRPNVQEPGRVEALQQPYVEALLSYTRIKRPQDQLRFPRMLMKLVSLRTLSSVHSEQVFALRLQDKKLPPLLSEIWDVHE
hcDAF12 conf: hcDAF-12 agonism, confirmation assay. activation, % at 6.8 µM. shares compounds with hcDAF-12 act. HEK293 hcDAF-12 lit1-tk-luc reporter, luminescence; % of Δ7-dafachronic acid response. 3,400 compounds, 61% hits. AID 743032;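 active means mean activation across triplicate tests above the threshold derived from the earlier primary screen, cut at about 5.5% in these data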;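 further: 0% = DMSO only wells and 100% = 3 µM Δ7-dafachronic acid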
hgDAF12 conf: confirmation of H. glycines DAF-12 agonists | shares compounds with hgDAF12 agonist | HEK293 GAL4-hgDAF12 luciferase reporter, agonist mode; percent of butyrate response | activation, % at 6.8 µM | 3,300 compounds, 80% hits | AID 743050;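 active means mean activation over triplicate wells above the hit cutoff derived from the earlier primary screen, cut at about 11% in these data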;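 further: 0% = DMSO low control and 100% = 2 mM sodium butyrate high control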
LXR ag 2: LXR-beta agonism as DAF-12 counter-screen; shares compounds with hgDAF12 agonist; HEK293 Gal4-LXR luciferase reporter, 24 h; activation, % at 6.8 µM; 3,300 tested, under 10 active; AID 743051;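 active means mean activation of the triplicate above a set limit carried over from the primary screen, none filed active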
* marks the source's active call; other numbers are inactive results; nt = no result shown. Hits are enriched below; roughly 3.4% of the tested compounds scored in any of these assays.

SMILES	hgDAF12 agonist	APP 5'UTR act	hcDAF-12 act	NF-kB expr up	ssDAF12 agonist	LXRb hcDAF ctr	hcDAF12 conf	hgDAF12 conf	LXR ag 2
COc1ccc(S[C@]2(C(=O)N(C)C)CC(=O)N[C@@H]2c2ccc(OC)cc2)cc1	1	nt	-1	nt	-1	nt	nt	nt	nt
COc1ccc2cc(C(N)=O)c(=Nc3ccccc3)oc2c1	14*	137*	14*	2	0	1	2	13*	1
CN(C)c1ccc(Nc2nc(-c3cccnc3)cs2)cc1	18*	188*	12*	4.3*	1.3*	2	9.7*	23*	1
Cc1ccc(-c2nc3ccc(C)cn3c2CC2CCCCC2)cc1	21*	nt	10*	nt	2.2*	1	9.1*	11*	0
O=C1c2ccccc2C(=O)N1CCCn1c2ccc(Cl)cc2c2nc3ccccc3nc21	-1	nt	-1	nt	-1	nt	nt	nt	nt
Cc1ccc(CN2C(C(=O)NC3CCCC3)CSCCS2(=O)=O)cc1 (configuration not stated)	3	nt	1	nt	-1	nt	nt	nt	nt
CC(C)(C)C1=CC(=O)C(=O)C(C(C)(C)C)=C1	nt	-47	nt	1.2	nt	nt	nt	nt	nt
Cc1ccc2ccc(C(Nc3ccccn3)c3ccccc3)c(O)c2n1 (configuration not stated)	-5	0	-3	1.3	-1	nt	nt	nt	nt
Cn1cc(/C=C/C(=O)c2ccccc2)c2ccccc21	14*	200*	12*	nt	1.4*	2	13*	22*	1
O=C(Nc1ccccn1)c1ccc(Br)s1	16*	nt	1	nt	1	nt	nt	13*	1
N#Cc1ccc(NCCCN2CCC(C(O)(c3ccccc3)c3ccccc3)CC2)cc1	2	nt	-3	nt	-1	nt	nt	nt	nt
O=C(Nc1nc2ccc(Cl)cc2s1)c1ccco1	16*	132	7.4*	7.3*	0	1	6.6*	17*	1
O=C(N/N=C/c1ccc(N2CCOCC2)cc1)c1ccc(O)cc1	0	nt	-1	nt	-2	nt	nt	nt	nt
CC(C)(C)N(Cc1cn(Cc2ccccc2)nn1)S(=O)(=O)c1ccccc1Br	3	nt	-1	nt	-1	nt	nt	nt	nt
CN(C)c1oc(/C=C/c2ccccc2)nc1C#N	8	62	6.7*	2.1	0	1	6	nt	nt
COc1ccc(C2CC(c3ccc4ccccc4c3)=NN2C(=O)COC(=O)C2CCC(=O)N2)cc1 (configuration not stated)	15*	258*	10*	1.6	1.2*	1	6.0*	19*	1
CCNC(=O)CSc1nc(-c2ccc(F)cc2)cs1	2	23	-1	1.8	-1	nt	nt	nt	nt
CC(=O)Nc1cccc(/C(C)=N/Nc2nc3ccccc3s2)c1	15*	160*	4	1.1	0	nt	nt	13*	1
C/C=C/C=C/C(=O)N1C[C@H](C)N(C)C[C@H]1C	2	nt	-1	nt	0	nt	nt	nt	nt
Cc1ccn2cc(CSc3ccccc3)nc2c1	12*	172*	6.6*	6.3*	0	1	5	nt	nt
Cc1cccc(-n2ncc3c(NC4CCCCC4)ncnc32)c1	25*	180*	7.8*	7.2*	0	2	6.2*	12*	1
Cc1ccc(NC(=O)C(=O)c2c[nH]c3ccccc23)cc1	20*	nt	7.2*	nt	1	2	5	22*	1
O=C(NC1=NC2(C=C3CCCCC3n3c(=O)n(-c4ccccc4)c(=O)n32)CN1CC1CC1)c1ccccc1 (configuration not stated)	-1	nt	-3	nt	-2	nt	nt	nt	nt
CNc1cncc(-c2cccc(O)c2)n1	5	nt	0	nt	-1	nt	nt	nt	nt
